Experimental data published in PubChem BioAssay (EPA / NIEHS).
Some structures have more than one record in an assay (separate samples or runs), and their calls can disagree. Active and inactive are the calls of the source. Rule for the calls: active = hit-call score of the fitted dose curve at least 0.9, where 1 is the maximum; inactive = score below 0.9.

Columns and labels:
[1] = ATG_NFI_CIS: Attagene CIS-FACTORIAL HepG2 Assay for human Nuclear Factor I (NFI) (AID 2282989); conditions: HepG2 cis-regulatory reporter, NFI response element transcription; actives raise or lower the signal
Method in brief: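 Multiplexed cis-reporter system in human HepG2 cells reports native TF activity as reporter mRNA induction 24 h post-dose. Fragments labelled with 6-FAM, HpaI-digested and resolved by capillary electrophoresis; activity fitted both directions versus DMSO.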

[2] = biological target: Myc proto-oncogene protein (Homo sapiens) (UniProt P01106); assay: ATG_Myc_CIS: Attagene CIS-FACTORIAL HepG2 Assay for human Myelocytomatosis (Myc) Proto-Oncogene Transcription Factor (AID 2282990); conditions: HepG2, Attagene cis-reporter transcription factor activity; actives raise or lower the signal
Sequence of Myc proto-oncogene protein (Homo sapiens) (P01106 whole entry, looked up): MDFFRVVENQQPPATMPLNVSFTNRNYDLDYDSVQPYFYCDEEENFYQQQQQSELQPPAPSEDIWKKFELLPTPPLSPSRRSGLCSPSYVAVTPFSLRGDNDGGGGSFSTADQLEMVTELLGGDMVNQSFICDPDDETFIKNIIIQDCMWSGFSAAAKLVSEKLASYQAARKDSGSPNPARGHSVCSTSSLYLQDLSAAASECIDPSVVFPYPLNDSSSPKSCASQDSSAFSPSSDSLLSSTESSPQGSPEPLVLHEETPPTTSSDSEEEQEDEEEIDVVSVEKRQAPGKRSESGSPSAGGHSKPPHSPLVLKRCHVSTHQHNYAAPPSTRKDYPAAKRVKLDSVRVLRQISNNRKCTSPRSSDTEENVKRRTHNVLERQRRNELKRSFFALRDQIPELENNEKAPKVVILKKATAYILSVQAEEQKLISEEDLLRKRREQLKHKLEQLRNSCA
Method in brief: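 HepG2, transient MRTU transfection (cis promoters, endogenous TFs); 24 h dosing; TriZol RNA → oligo(dT) RT → PCR → 6-FAM primer extension → HpaI cut → CE. Bidirectional fit vs DMSO.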

[3] = ATG_NRF2_ARE_CIS: Attagene CIS-FACTORIAL HepG2 Assay for human Nuclear Factor Erythroid 2 Related Factor 2 (NFR2) response to Antioxidant Response Elements (ARE) (AID 2282992); conditions: HepG2 Attagene ARE/NRF2 reporter, transcription factor activity; actives raise or lower the signal;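 for AC50: reporter mRNA level measured by RT-PCR and capillary electrophoresis fluorescence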
Method in brief: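 Cis-factorial assay: transfected HepG2 reporter library, 24 h dosing, mRNA readout via RT-PCR/CE; DMSO-referenced bidirectional analysis.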

[4] = BSK_3C_TissueFactor: BioMAP Diversity Plus: 3C Assay for Tissue Factor Biomarker Activity (AID 2282997); conditions: BioMAP 3C HUVEC, tissue factor biomarker readout; actives raise or lower the signal
Method in brief: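 HUVEC were treated 24 h, then surface tissue factor measured by ELISA and fitted bidirectionally against DMSO. Parallel SRB total-protein staining assessed overt cytotoxicity at the same time point.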

[5] = BSK_3C_uPAR: BioMAP Diversity Plus: 3C Assay for Urokinase-type plasminogen activator receptor (uPAR) Biomarker Activity (AID 2282998); conditions: BioMAP 3C HUVEC, uPAR biomarker ELISA; actives raise or lower the signal
Method in brief: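 Values derive from bidirectional curve fitting relative to DMSO, which served as baseline of activity. uPAR was measured by ELISA in human umbilical vein endothelial primary cultures 24 h after compound addition.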

[6] = BSK_3C_VCAM1: BioMAP Diversity Plus: 3C Assay for Vascular cell adhesion molecule 1 (VCAM1) Biomarker Activity (AID 2282999); conditions: BioMAP 3C HUVEC, VCAM1 ELISA, cytokine-stimulated; actives raise or lower the signal
Method in brief: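 Endothelial cells from human umbilical vein are treated with test chemical. At 24 h, VCAM-1 is measured by ELISA, and responses in either direction are fitted relative to DMSO.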

[7] = BSK_4H_Eotaxin3: BioMAP Diversity Plus: 4H Assay for Eotaxin 3 Biomarker Activity (AID 2283000); conditions: primary human endothelial cells (HUVEC); actives raise or lower the signal;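 for outcome: CCL26 protein level quantified by ELISA in parallel with SRB cytotoxicity check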
Method in brief: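 Eotaxin-3 (CCL26) levels were measured by ELISA in HUVEC primary cultures 24 h post-dosing. Gain or loss of signal was fitted in both directions, with DMSO serving as baseline and negative control.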

[8] = ATG_NF_kB_CIS: Attagene CIS-FACTORIAL HepG2 Assay for human Nuclear Factor Kappa B (NF-kB) (AID 2282991); conditions: HepG2 Attagene cis-factorial NF-kB reporter mRNA; actives raise or lower the signal
Method in brief: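 Read-out: reporter transcript levels quantified by RT-PCR plus capillary electrophoresis of 6-FAM-labelled, HpaI-cut fragments. Transfected HepG2 cells, 24 h compound exposure, endogenous NF-kB-driven cis element; gain or loss scored versus DMSO.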

[9] = ATG_Oct_MLP_CIS: Attagene CIS-FACTORIAL HepG2 Assay for human Octamer-Binding Transcription Factor (Oct) (AID 2282993); conditions: HepG2 Attagene cis-factorial Oct reporter, mRNA; actives raise or lower the signal
Method in brief: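 After 24 h compound exposure, transfected HepG2 cells were lysed for total RNA; reporter-specific cDNA was PCR-amplified, fluorescently labelled and sized by capillary electrophoresis. Bidirectional curve fitting used DMSO as baseline.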

[10] = biological target: Cellular tumor antigen p53 (Homo sapiens) (UniProt P04637); assay: ATG_p53_CIS: Attagene CIS-FACTORIAL HepG2 Assay for human p53 Transcription Factor (AID 2282994); conditions: HepG2 p53 cis-element reporter, Attagene mRNA; actives raise or lower the signal
Sequence of Cellular tumor antigen p53 (Homo sapiens) (P04637 whole entry, looked up): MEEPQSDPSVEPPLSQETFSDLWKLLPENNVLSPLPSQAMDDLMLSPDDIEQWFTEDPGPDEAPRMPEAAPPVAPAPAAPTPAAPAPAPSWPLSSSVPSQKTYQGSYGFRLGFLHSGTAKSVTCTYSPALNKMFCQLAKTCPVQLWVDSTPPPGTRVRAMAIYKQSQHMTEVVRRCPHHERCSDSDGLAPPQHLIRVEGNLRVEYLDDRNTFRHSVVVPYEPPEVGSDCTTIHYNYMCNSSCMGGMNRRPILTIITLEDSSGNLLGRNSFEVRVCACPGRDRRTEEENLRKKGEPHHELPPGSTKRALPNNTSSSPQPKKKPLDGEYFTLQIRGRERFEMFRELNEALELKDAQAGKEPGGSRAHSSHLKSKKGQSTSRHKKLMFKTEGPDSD
Method in brief: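 Using HepG2 hepatoma cells carrying cis-acting multiplexed reporters, mRNA induction is detected after a 24 h exposure. Gain- and loss-of-signal responses are fitted relative to DMSO-treated cells.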

For `C=C[Si](OC(C)=O)(OC(C)=O)OC(C)=O`, the outcome [1] was “inactive”, the outcome [2] was “inactive” and the outcome [3] was “inactive”. For the same compound, the outcome [4] was “inactive”, the outcome [5] was “inactive” and the outcome [6] was “inactive”. The outcome [7] was “inactive”.

In the case of `O=C1OC(=O)c2cc(Oc3ccc4c(c3)C(=O)OC4=O)ccc21`, the outcome [1] was “inactive”, the outcome [8] was “inactive” and the outcome [3] was “inactive”. For the same compound, the outcome [9] was “inactive” and the outcome [10] was “inactive”.

For `CC(C)c1ccc(C=O)cc1`, the outcome [1] was “inactive”, the outcome [8] was “inactive” and the outcome [3] was “inactive”. For the same compound, the outcome [9] was “inactive” and the outcome [10] was “inactive”.

For `O=S(=O)(O)c1ccccc1C=Cc1ccc(-c2ccc(C=Cc3ccccc3S(=O)(=O)O)cc2)cc1`, the outcome [1] was “inactive”, the outcome [8] was “inactive” and the outcome [3] was “inactive”. The outcome [9] was “inactive” and the outcome [10] was “inactive”.

With `COc1ccc(-c2coc3cc(O)ccc3c2=O)cc1` the outcome [1] was “inactive”, the outcome [8] was “inactive” and the outcome [3] was “inactive”. For the same compound, the outcome [9] was “inactive”.

For `FC(F)=C(F)OC(F)(F)C(F)(F)C(F)(F)F`, the outcome [1] was “inactive”, the outcome [8] was “inactive” and the outcome [3] was “inactive”. The outcome [9] was “inactive” and the outcome [10] was “inactive”.

In the case of `C=C[C@](C)(O)CC[C@@H]1[C@@]2(C)CCCC(C)(C)[C@@H]2CC[C@@]1(C)O`, the outcome [1] was “inactive”, the outcome [8] was “inactive” and the AC50 [3] was 6.58 µM (active). The outcome [9] was “inactive” and the outcome [10] was “inactive”.

In the case of `CC(=O)Nc1ccc2c(c1)Cc1cc(NC(C)=O)ccc1-2`, the outcome [1] was “inactive”, the outcome [3] was “inactive” and the outcome [10] was “inactive”.

With `O=C1CCCCCCCCCCC(=O)OCCO1` the outcome [1] was “inactive”, the outcome [8] was “inactive” and the outcome [3] was “inactive”. For the same compound, the outcome [9] was “inactive” and the outcome [10] was “inactive”.

With `CC(=O)[C@H]1[C@H](C#N)C[C@H]2[C@@H]3CC=C4C[C@@H](O)CC[C@]4(C)[C@H]3CC[C@@]21C` the outcome [1] was “inactive”, the outcome [8] was “inactive” and the outcome [3] was “inactive”. The outcome [9] was “inactive” and the outcome [10] was “inactive”.

For `ON(Cc1ccccc1)Cc1ccccc1`, the outcome [1] was “inactive”, the outcome [8] was “inactive” and the outcome [3] was “inactive”. The outcome [9] was “inactive” and the outcome [10] was “inactive”.

In the case of `CC1(C)O[C@@H]2C[C@H]3[C@@H]4C[C@H](F)C5=CC(=O)C=C[C@]5(C)[C@@]4(F)[C@@H](O)C[C@]3(C)[C@]2(C(=O)CO)O1`, the outcome [1] was “inactive”, the outcome [3] was “inactive” and the outcome [9] was “inactive”.

In the case of `C=C[Si](C)(C)O[Si](C)(C)C=C`, the outcome [1] was “inactive”, the outcome [8] was “inactive” and the outcome [3] was “inactive”. For the same compound, the outcome [9] was “inactive” and the outcome [10] was “inactive”.

In the case of `O=C1CCCCCCCCCCCCCCCO1`, the outcome [1] was “inactive”, the AC50 [3] was 65.2 µM (active) and the outcome [9] was “inactive”. For the same compound, the outcome [10] was “inactive”.

For `C=C(C)C(=O)OCCO`, the outcome [1] was “inactive”, the outcome [3] was “inactive” and the outcome [9] was “inactive”.

In the case of `CCCCCC/C=C/C=O`, the outcome [1] was “inactive”, the AC50 [3] was 47.7 µM (active) and the outcome [9] was “inactive”.

For `O=S(=O)(O)CC(O)CCl` (centres undefined), the outcome [1] was “inactive”, the AC50 [3] was 30 µM (active) and the outcome [9] was “inactive”. The outcome [10] was “inactive”.

With `CN(C)CCCN(C)C` the outcome [1] was “inactive”, the outcome [2] was “inactive” and the outcome [3] was “inactive”. For the same compound, the outcome [10] was “inactive”.

For `CC(C)=CCCC(C)C=O` (centres undefined), the outcome [1] was “inactive”, the outcome [8] was “inactive” and the outcome [3] was “inactive”. For the same compound, the outcome [9] was “inactive” and the outcome [10] was “inactive”.

With `C=C(C)[C@@H]1CCC2=CCC[C@@H](C)[C@]2(C)C1` the outcome [1] was “inactive”, the outcome [8] was “inactive” and the AC50 [3] was 87.3 µM (active). For the same compound, the outcome [9] was “inactive” and the outcome [10] was “inactive”.

For `CC(C)=CCC[C@H](C)CCO`, the outcome [1] was “inactive”, the outcome [8] was “inactive” and the outcome [3] was “inactive”. The outcome [9] was “inactive” and the outcome [10] was “inactive”.

For `C=COCCCC`, the outcome [1] was “inactive”, the outcome [8] was “inactive” and the outcome [3] was “inactive”. The outcome [9] was “inactive” and the outcome [10] was “inactive”.

In the case of `CCCCCCCCCCCCCCCC[N+](C)(C)CC`, the outcome [1] was “inactive”, the outcome [3] was “inactive” and the outcome [9] was “inactive”. The AC50 [10] was 11.8 µM (active), the AC50 [4] was 12.1 µM (active) and the AC50 [5] was 0.65 µM (active). For the same compound, the AC50 [6] was 3.17 µM (active) and the AC50 [7] was 2.24 µM (active).

With `C=C(C)c1cccc(C(C)(C)N=C=O)c1` the outcome [1] was “inactive”, the outcome [8] was “inactive” and the outcome [3] was “inactive”. The outcome [9] was “inactive” and the outcome [10] was “inactive”.

For `CC=CC(F)(F)C(F)(F)C(F)(F)F`, the outcome [1] was “inactive”, the outcome [8] was “inactive” and the outcome [3] was “inactive”. The outcome [9] was “inactive”.

In the case of `C[C@]12C=CC(=O)C=C1CC[C@@H]1[C@@H]2[C@@H](O)C[C@@]2(C)[C@H]1CC[C@]2(O)C(=O)CO`, the outcome [1] was “inactive”, the outcome [8] was “inactive” and the outcome [3] was “inactive”. For the same compound, the outcome [9] was “inactive”.

For `C[Si](C)(CCCN)O[Si](C)(C)CCCN`, the outcome [1] was “inactive”, the outcome [8] was “inactive” and the outcome [3] was “inactive”. For the same compound, the outcome [9] was “inactive” and the outcome [10] was “inactive”.

For `CCCCNc1ccc(NCCCC)c2c1C(=O)c1ccccc1C2=O`, the outcome [1] was “inactive”, the outcome [8] was “inactive” and the AC50 [3] was 1.47 µM (active). For the same compound, the outcome [9] was “inactive”, the outcome [10] was “inactive” and the outcome [4] was “inactive”. The outcome [5] was “inactive”, the outcome [6] was “inactive” and the outcome [7] was “inactive”.

In the case of `CCCCC(CC)COCC1CO1` (centres undefined), the outcome [1] was “inactive”, the outcome [8] was “inactive” and the outcome [3] was “inactive”. The outcome [9] was “inactive”, the outcome [4] was “inactive” and the outcome [5] was “inactive”. The outcome [6] was “inactive”, the AC50 [7] was 3.97 µM (active) and the outcome [7] was “inactive”.

With `CC(C)c1ccc2c(c1)CC[C@H]1[C@](C)(CN)CCC[C@]21C` the outcome [1] was “inactive”, the AC50 [8] was 5.84 µM (active) and the outcome [3] was “inactive”. The outcome [10] was “inactive”.

With `CC1=NC(C)OC1C` (centres undefined) the outcome [1] was “inactive”, the AC50 [3] was 42.5 µM (active) and the outcome [9] was “inactive”. The AC50 [10] was 167 µM (active).

For `COc1ccc(C(Cl)=C(c2ccc(OC)cc2)c2ccc(OC)cc2)cc1`, the outcome [1] was “inactive”, the outcome [8] was “inactive” and the outcome [3] was “inactive”. For the same compound, the outcome [9] was “inactive” and the outcome [10] was “inactive”.

In the case of `C=CC(=O)NC(C)(C)CS(=O)(=O)O`, the outcome [1] was “inactive”, the outcome [8] was “inactive” and the outcome [3] was “inactive”. For the same compound, the outcome [9] was “inactive” and the outcome [10] was “inactive”.

In the case of `COC(=O)/C=C\C(=O)O`, the outcome [1] was “inactive”, the outcome [8] was “inactive” and the AC50 [3] was 43.3 µM (active). The outcome [9] was “inactive” and the outcome [10] was “inactive”.

With `CCOC(=O)N1CCC(=C2c3ccc(Cl)cc3CCc3cccnc32)CC1` the outcome [1] was “inactive”, the outcome [8] was “inactive” and the outcome [3] was “inactive”. For the same compound, the outcome [9] was “inactive” and the AC50 [10] was 7.13 µM (active).

For `Nc1ccc(Cl)cc1Cl`, the outcome [1] was “inactive”, the outcome [8] was “inactive” and the outcome [3] was “inactive”. The outcome [9] was “inactive”.

For `CCCCCCCCO[C@@H]1O[C@H](CO)[C@@H](O)[C@H](O)[C@H]1O`, the outcome [1] was “inactive”, the outcome [3] was “inactive” and the outcome [9] was “inactive”. For the same compound, the outcome [10] was “inactive”.

In the case of `Cc1ccc(C2OC[C@@H]3OC(c4ccc(C)cc4)O[C@H]([C@H](O)CO)[C@@H]3O2)cc1` (some centres undefined), the outcome [1] was “inactive”, the outcome [8] was “inactive” and the AC50 [3] was 100 µM (active). The outcome [9] was “inactive” and the outcome [10] was “inactive”.

With `Cc1c(C)c([N+](=O)[O-])c(C(C)(C)C)c([N+](=O)[O-])c1C` the outcome [1] was “inactive”, the outcome [3] was “inactive” and the outcome [9] was “inactive”. For the same compound, the outcome [10] was “inactive”.
